Several values for one entry are separate records, joined by “and”; a condition that tells them apart may be missing. Equal entries are not always repeated. This is part of a sample that, as a whole, favours compounds with a hit. Of some 83,000 tested, about 20% had one in any assay.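 For each line, cells grew in 96-well plates with the test compound present at a single concentration for 48 hours.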 Activity calls are given as the source filed them. Rule for the calls: active = growth percent below 10; inactive = the rest.
Tested on: MDA-MB-468 breast
Assay: NCI-60 one-dose screen, 48 h (100 = growth as untreated, 0 = no growth, -100 = all killed)
Conditions: 10 µM unless noted

Row | SMILES | growth
1 | CCCCCCCCCCCCCCCc1ccc(N)c(OC2OC(CO)C(O)C(O)C2O)c1 (stereo not given) | 76.5% (inactive)
2 | COc1cc(-c2nc3occn3c2-c2ccnc(NCCNS(=O)(=O)c3ccc(Cl)cc3)n2)ccc1F | 63.1% (inactive)
3 | FC(F)(F)c1[nH]ncc1-c1nc2ccc3[nH]ncc3c2c2c1CCCC2 | 19.7% (inactive)
4 | N/C(=C\C(=O)n1nc(-c2ccccc2)cc1N)c1ccccc1 | 19.2% (inactive)
5 | COc1ccc(C(=O)c2sc3nc4c(c(-c5cccnc5)c3c2N)CCCC4)cc1OC | 102% (inactive)
6 | O=S(=O)(NCCNc1nccc(-c2c(-c3ccc(F)c(O)c3)nc3sccn23)n1)c1ccc(O)cc1 | 31.4% (inactive)
7 | CCCCCCCCCCCC[n+]1c(C)cc(N)c2ccccc21 | -34% (active)
8 | C=C1C(=O)O[C@H]2[C@H]1CC/C(COC(=O)OC/C1=C/CC[C@@]3(C)O[C@H]3[C@H]3OC(=O)[C@@H](CN(C)C)[C@@H]3CC1)=C\CC[C@@]1(C)O[C@@H]21 | -14% (active)
9 | O=C(Nc1ccc(C(=O)/C=C/c2ccc(N3CCOCC3)cc2)cc1)Nc1ccc([N+](=O)[O-])cc1 | 91% (inactive)
10 | c1ccc(CNc2ncnc3scc(-c4cccs4)c23)nc1 | 12% (inactive)
11 | Oc1c(C(c2ccc(F)cc2)N2CCCCC2)ccc2cncnc12 (stereo not given) | -2.7% (active)
12 | N#Cc1nc(C#N)c(Sc2ccccc2)c(Sc2ccccc2)c1Sc1ccccc1 | -73.9% (active)
13 | NC(N)=N/N=C\c1cccc(OCc2ccccc2)c1 | 19.1% (inactive)
14 | CCC1=Cc2cc(OC)ccc2OC12C=Cc1cc(OC)ccc1O2 (stereo not given) | 69.6% (inactive)
15 | COc1cc(OC)c(/C=C/S(=O)(=O)Cc2cnc(OC)c(N)c2)c(OC)c1 | 23.6% (inactive)
16 | CC(C)Cc1ccc(C(C)C(=O)NCc2ccc(Cn3c(=O)sn(CCCCl)c3=O)cc2)cc1 (stereo not given) | 80.8% (inactive) and -83.8% (active)
17 | CCOC(=O)c1c(C)nc2ccccc2c1/C=C/c1ccc(F)cc1 | -2.47% (active)
18 | COc1cc2nccc(Oc3ccc(NC(=O)C4(C(=O)Nc5ccc(F)cc5)CC4)cc3)c2cc1Oc1ccc(N)cn1 | 31.7% (inactive)
19 | Cc1nc([N+](=O)[O-])c(Sc2nncc(-c3ccccc3)n2)n1C | 29.5% (inactive)
20 | COc1ccc(-c2cc(-c3cn(-c4cccc(Cl)c4)nc3-c3ccc(OC)cc3)on2)cc1 | 88.9% (inactive)

Row | SMILES | growth
21 | Cc1ccc(C(O)C2CC2)cc1 (stereo not given) | 103% (inactive)
22 | C#CC[C@@H]1C[C@]2(C)[C@H]3CC[C@@H]4[C@H]5[C@H](C(=C)C)CC[C@]5(C(=O)O)CC[C@@]4(C)[C@]3(C)CC[C@H]2C(C)(C)[C@H]1O | -2.92% (active)
23 | COc1ccc(Cl)cc1-n1nnc(-c2nc3ccccc3[nH]2)c1N | 63.2% (inactive)
24 | COc1cc2oc(-c3ccc(O)cc3)cc(=O)c2c(O)c1-c1c(OC)cc(O)c2c(=O)cc(-c3ccc(O)cc3)oc12 | 36.1% (inactive)
25 | CCCCCCCC/C=C/CCCCCCCC1=NC(C)(C)CN1C(C)C | -70.1% (active)
26 | COc1ccc(C(=O)CSc2nccc(Nc3ccc(C(=O)O)cc3)n2)cc1 | 104% (inactive)
27 | COc1ccc(C(=O)/C=C/c2ccc(OCc3ccc(C)cc3)c(OC)c2)cc1OC | 49.9% (inactive)
28 | CC(=O)Oc1ccccc1C(=O)N(Cc1ccc2c(Cl)cc(Cl)c(O)c2n1)c1ccccc1 | 40.9% (inactive)
29 | CC(C)=CC(=O)OC(=O)C=C(C)C | 92.9% (inactive)
30 | CCCCC/C(=C\c1ccccc1)C1OC(C)C(C)O1 (stereo not given) | 98.8% (inactive)
31 | CCN1CCN(C(=O)[C@]23CCC(C)(C)C[C@H]2C2=CC[C@@H]4[C@@]5(C)Cc6c([nH]c7ccccc67)C(C)(C)[C@@H]5CC[C@@]4(C)[C@]2(C)CC3)CC1 | 84.7% (inactive)
32 | CCOC(=O)c1cn2ncnc(Oc3ccc(NC(=O)NCCN(C)C)c(Cl)c3)c2c1C | 67.4% (inactive)
33 | Nc1nc(-c2cccc3ccccc23)cc2ccccc12 | -4.35% (active)
34 | C[N+]1=C(/C=C/c2ccc(I)cc2)C(C)(C)c2ccccc21 | 95.3% (inactive)
35 | CC(C)=CCC[C@@H](C)[C@H]1CC[C@@]2(C)C3=C(CC[C@]12C)[C@@]1(C)CC[C@H](O)C(C)(C)[C@@H]1CC3 | 102% (inactive)
36 | Nc1cc(-c2cccc(OC(F)(F)F)c2)nc2ccc(N3CCCC3)cc12 | -10.7% (active) and -15.9% (active) and -23.5% (active)
37 | CC1OC(O[C@@H]2C(O)C(CO)OC(O[C@H]3COC(O[C@H]4CC[C@]5(C)[C@H]6CC[C@]78OC[C@@]9(CC[C@](C)(C=O)C[C@H]97)[C@H](O)C[C@@]8(C)[C@]6(C)CC[C@H]5C4(C)C)[C@@H](OC4OC(CO)[C@@H](O)[C@@H](O)[C@@H]4O)[C@@H]3O)[C@H]2OC2OC[C@@H](O)[C@@H](O)[C@@H]2O)[C@@H](O)[C@@H](O)[C@H]1O (stereo not given in full) | 34.5% (inactive)
38 | Cn1cc(-c2nc(-c3c[nH]c4ncccc34)cs2)c2cccnc21 | -6.43% (active)
39 | Nc1nc2c(nnn2Cc2ccc(Cl)c(Cl)c2)c(=O)[nH]1 | 103% (inactive)
40 | COc1cc2nc(Nc3ccc(F)cc3)nc(N)c2cc1OC | 83.4% (inactive)

Reference: PubChem BioAssay (NCI)
